Structures are written as SMILES. Inconclusive results are not listed. Where a call stands in place of a potency, no number is given. Calls of active or inactive are those of the source. Calls follow the shape of the dose curve; as a rule, active = well fitted inhibition curve with a large enough effect; inconclusive = small, poorly fitted or top-dose-only effect; inactive = flat fitted curve, though single readings scatter.

From PubChem BioAssay (NCATS) come the findings set out here.
Potency is read from the fitted curve at half-maximal effect.

The assay has as its system AS120. Kind of assay: qHTS profiling for inhibitors of Plasmodium falciparum proliferation (AID 504749). Also: nearly all actives have a fitted effect of over 60% in size. Conditions: P. falciparum in erythrocytes, SYBR Green DNA, 72 h; series mostly up to 28.7 µM. Put shortly:
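SYBR Green fluorescence of parasite DNA, read after lysis and overnight dark incubation, measured growth over 72 h in erythrocyte culture at 0.3% parasitemia and 2.5% hematocrit. Data normalised to DMSO and 0.29 uM artemisinin, with plate-drift correction.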
Regarding `CN(C)c1ccc(C(=C2C=CC(=[N+](C)C)C=C2)c2ccccc2)cc1`, the Potency was 11.2 µM (active). Then `O=C(OCc1ccccc1)c1ccccc1`, with “inactive”. In the case of `Nc1ccc(C(=O)O)c(O)c1`, the Potency result was “inactive”. As for `O=C(/C=C/c1ccccc1)NCCO`, the Potency entry was “inactive”.

`O=C1CN(/N=C/c2ccc(-c3ccc([N+](=O)[O-])cc3)o2)C(=O)N1`: the Potency entry was “inactive”. Next, `CCCCCCCCCCCCCCCCCC(=O)O`: “inactive”; `O=C(O)c1cc(O)c(O)c(O)c1`: “inactive”.

`C[S+](CC[C@H](N)C(=O)O)C[C@H]1O[C@@H](n2cnc3c(N)ncnc32)[C@H](O)[C@@H]1O` (stereo partly specified): the Potency entry was “inactive”. With `CN1[C@@H](CC(=O)c2ccccc2)CCC[C@H]1C[C@H](O)c1ccccc1`, the Potency was 12.6 µM (active). As for `CCOC(=O)c1ccccc1O`, the Potency entry was “inactive”. Take `Nc1cc(-c2ccncc2)c[nH]c1=O`: the Potency result is “inactive”. For the molecule `O=C(O)c1ccccc1Nc1cccc(C(F)(F)F)c1`, the Potency entry is “inactive”.

`CCOc1ccc2nc(S(N)(=O)=O)sc2c1`: the Potency entry is “inactive”.

In the case of `CN1[C@@H]2CC[C@H]1CC(OC(c1ccccc1)c1ccccc1)C2` (stereo partly specified), the Potency was 12.6 µM (active).

Regarding `O=C(O)/C=C/C(O)c1ccc(Cl)cc1` (stereo unspecified), the Potency result is “inactive”. `COC(=O)C1=C(C)NC(C)=C(C(=O)OCC(C)C)C1c1ccccc1[N+](=O)[O-]` (stereo unspecified): the Potency was 10 µM (active). As to `Cc1ccc(C(=O)c2ccc(CC(=O)O)n2C)cc1`, the Potency entry was “inactive”.

As for `O=C(CCN1CCN(CCO)CC1)N1c2ccccc2Sc2ccc(C(F)(F)F)cc21`, the Potency was 14.1 µM (active). For the molecule `Cc1cc(O)c2ccccc2c1O`, the Potency result was “inactive”. Regarding `COc1ccc(-c2cc(=S)ss2)cc1`, the Potency result is “inactive”. With `CN1[C@@H]2CC[C@H]1CC(OC(=O)C(CO)c1ccccc1)C2` (stereo partly specified), the Potency entry is “inactive”.
